Rows were chosen to be rich in hits. Some 7.3% of all compounds tested hit in one or more screens of this group.
Vaccinia Venus = qHTS for Stage-Specific Inhibitors of Vaccinia Orthopoxvirus: Venus Reporter Primary qHTS; Vaccinia virus Venus reporter expression, fluorescence; Potency, µM (doses to about 36.5 µM), for the others: top-dose activity change, negative = inhibition, actives largely listed as inhibitors; 330,000 compounds, 0.46% hits; calls by dose curve; tested in A549 cells; also: potency is read from the fitted curve at half-maximal effect; nearly all actives have a fitted effect of over 30% in size
HCV inh = qHTS Assay for Inhibitors of Hepatitis C Virus (HCV) | Huh7.5.1 HCVcc-Cre infection, luciferase reporter, 44 h | Potency, µM (highest dose often 41.8 µM), for inactives: at the top dose activity change, negative = inhibition, usual class: inhibitors | 340,000 compounds, 3.4% hits | AID 651820, 2012; active = well fitted inhibition curve with a large enough effect; inconclusive = small, poorly fitted or top-dose-only effect, or another doubt; inactive = no such curve, though single readings can be large or run the other way; also: potency is read from the fitted curve at half-maximal effect
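Whole-lifecycle infectious HCVcc-Cre system; cells 1,000/well, compound then virus (~0.5 moi) added 4 h after plating, 44 h culture. Luciferase read 15 sec following 15 min substrate incubation, room temp.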
HCMV inh = qHTS Assay for inhibitors of the human cytomegalovirus (HCMV) | HFF cells, HCMV-luciferase reporter, 72 h; stronger effect = lower value | activity change, negative = inhibition, % at 57.5 µM | 410,000 compounds, 4.5% hits | AID 1259415, 2018; in the data active = activity change below about -60%; inconclusive = no clear call, values can overlap the other calls; inactive = above about -39%
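Screen run at 2 compound doses on HFFs infected with reporter HCMV, MOI 1 PFU/cell. Luciferase activity from cell lysates at 72 h post infection gave inhibition relative to buffer-only and Salinomycin wells.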
Vaccinia mCherry = qHTS for Stage-Specific Inhibitors of Vaccinia Orthopoxvirus: mCherry Reporter Primary qHTS; Vaccinia virus mCherry reporter infection, fluorescence; Potency, µM (titrated, usually from 36.5 µM), without a hit: at the top dose activity change, negative = inhibition, usual class: inhibitors; 310,000 compounds, 0.63% hits; AID 720579, 2013; calls by dose curve; tested in A549 cells; also: potency is read from the fitted curve at half-maximal effect; nearly all actives have a fitted effect of over 35% in size
FMDV antiviral = High Throughput Screening for Foot and Mouth Disease Virus Antivirals; FMDV antiviral cell-based qHTS; Potency, µM (highest dose often 57.9 µM), without a hit: top-dose activity change, negative = inhibition, usual class: inhibitors; 410,000 compounds, 1.2% hits; calls by dose curve; tested in HEK293T cells; also: read-out not given here; potency is read from the fitted curve at half-maximal effect; nearly all actives have a fitted effect of over 45% in size
* marks the source's active call; other numbers are inactive results; i = inactive; ? = inconclusive; . = not tested or not shown; ! = a repeat was not active; [ ] = another dose, or the depositor's remark. % is scaled to controls: 0 for no effect and ±100 for the full control effect.

SMILES	Vaccinia Venus	HCV inh	HCMV inh	Vaccinia mCherry	FMDV antiviral
CCCc1c(-c2cccc(F)c2)ncn1CCc1ccccc1OC	-21%	.	-74*	-17%	?
COc1ccc2[nH]c(=O)c(CN(Cc3cccs3)S(=O)(=O)c3c(C)ccc4nsnc34)cc2c1	.	11µM*	-103*	.	19%
CC(C)CC(N)c1csc(Nc2ncccn2)n1 (stereo not drawn)	?	.	-27	7.9µM*	6%
C=C(C)c1cccc(C(C)(C)NC(=O)NCc2ccc(OC)c(OC)c2)c1	.	11µM*	-35	.	-16%
Cn1nnnc1Sc1ncnc2scc(-c3ccsc3)c12	.	.	-97*	.	16µM*
CC(=O)NC1=CC(=O)c2nonc2C1=O	1.8µM*	.	.	1.6µM*	.
Cc1ccc(-c2nc3ccccc3o2)cc1NC(=O)c1ccc2c(c1)OCO2	.	-13%	66	.	91%
COc1ccc(C)cc1NC(=O)C1COc2ccccc2O1 (stereo not drawn)	-12%	?	-12	-13%	31%
COc1ccc(CN(C(=O)c2cc3ccccc3oc2=O)C2CCS(=O)(=O)C2)cc1OC (stereo not drawn)	-6%	8%	9	-7%	13%
Cc1ccc(-n2cc(-c3ccc([N+](=O)[O-])cc3)[nH]c2=S)c(C)c1	-21%	?	-64*	?	-15%
COc1ccc(C(=O)OCc2ccccc2F)cc1S(=O)(=O)N1CCCC1	-17%	?	-97*	-7%	-2%
Cc1cc(C=C2C(=O)N(C)C(=S)N(C)C2=O)c(C)n1-c1cccnc1	18%	9%	-35	-6%	?
CC(=O)Nc1ccc(N(CC(O)Cn2c3ccccc3c3ccccc32)S(=O)(=O)c2ccc(C)cc2)cc1 (stereo not drawn)	?	?	-35	?	?
CC(=O)OC1=CN(Cc2ccccc2)S(=O)(=O)c2ccccc21	?	.	-5	?	-3%
Cc1cc(=O)[nH]c(N=N/C(=N/Nc2ccccc2C)c2ccccc2)n1	-7%	?	-86*	.	-9%
CCCNC(=O)c1ccc(-n2c(-c3ccccc3)cc3c2CCC(C)C3)cc1 (stereo not drawn)	-26%	.	-99*	-28%	?
Cn1cnc([N+](=O)[O-])c1S(=O)(=O)Oc1cccc2ccccc12	-32%	?	-3	?	22µM*
CCCOc1ccc(NC(=O)c2c(-c3ccccc3)noc2C)cc1	-14%	14%	-3	3%	-19%
O=C(NCCc1ccc(Cl)cc1)c1ccc2nc(Cc3ccccc3)oc2c1	8%	.	-9	-4%	-16%
Cc1ccc(C(=O)c2cn(Cc3ccccc3C)c3nc(C)ccc3c2=O)cc1	-12%	.	?	-17%	-19%
COC(CNC(=O)C1CCN(C(=O)c2cc3oc(C)cc3n2Cc2c(F)cccc2Cl)CC1)OC	-4%	-2%	-67*	-14%	0%
COc1ccc(-c2nc(C#N)c(NCc3ccc(F)cc3)o2)cc1OC	13µM*	3.5µM*	25	.	?
COCCn1c(C)cc(C(=O)COC(=O)c2ccc(NC(=O)CC#N)cc2)c1C	-14%	-1%	93	.	13%
NC(=O)c1ccc[n+](CC(=O)c2ccccc2)c1	-8%	0.56µM*	-6	?	-20%
COc1cc(C(=O)NC2CCCCC2)ccc1OC1CCN(C(C)=O)CC1	-10%	9%	37	-14%	2%
SMILES	Vaccinia Venus	HCV inh	HCMV inh	Vaccinia mCherry	FMDV antiviral
CCc1ccc(S(=O)(=O)c2cn(Cc3ccccc3)c3cc(N4CCCC4)c(F)cc3c2=O)cc1	-11%	.	-4	2%	6%
COC(=O)c1sccc1NC(=O)c1c(F)c(F)c(F)c(F)c1F	-6%[7.34 µM]	13µM*	?	i[7.34 µM]	22µM*
CCn1cc[n+](C)c1P(c1ccccc1)c1ccccc1	.	9%	-76*	.	?
Cc1cc(=O)n2c3ccccc3n(CC(O)CN3CCCCC3)c2c1C#N (stereo not drawn)	-6%	?	-87*	13%	.
CN(C)c1nc(Nc2ccc(F)cc2)nc(Oc2ccc(F)cc2)n1	.	1%	-30	.	-25%
CCOC(=O)c1c(-c2ccccc2)csc1NC(=O)/C(C#N)=C/c1ccc(O)c(OC)c1	70%	-20%	-65*	9%	?
CCC[C@H]1[C@@H](NS(=O)(=O)c2ccc(C#N)cc2)CC[C@@]23CCCN2C(=O)CCC[C@@H]13	.	.	-2	.	.
O=C(COC(=O)c1cccc(F)c1)Nc1ccc(Cl)cn1	.	8%	-99*	.	-10%
COc1ccc(CNc2cc(C)nc3ccc(OC)cc23)cc1	-11%	14µM*	-14	-23%	-29%
COc1ccc(C(=O)C(CN2CCCC2)c2ccccc2)cc1 (stereo not drawn)	?	?	-95*	11µM*	16µM*
COc1ccc(F)cc1-c1cc(NC=O)c2ncc(-c3cc(OC)c(OC)c(OC)c3)n2c1	?	.	-76*	?	32µM*
Cc1ccccc1NC1=NCC(c2ccc([N+](=O)[O-])cc2)S1 (stereo not drawn)	13µM*	-29%	?	11µM*	-24%
O=C(N=Nc1c(O)[nH]c2ccccc12)c1ccc(CN2CCOCC2)cc1	-8%	-2%	-8	-8%	5%
COc1ccc(C(=O)Nc2sc3c(c2C(N)=O)CCCC3)cc1OC	.	.	.	.	16%
Cc1ncc2c(c1CNC(=O)c1ccc3c(c1)OCO3)CCN(C(=O)c1cn3ccccc3n1)C2	5%	.	.	-10%	-1%
Cc1ccc(Cn2ccsc2=NC(=O)COC(=O)c2ccc(O)cc2O)cc1	.	11µM*	-79*	.	1%
N#Cc1c(NC(=O)CCn2cnc3ccccc3c2=O)oc(-c2ccccc2)c1-c1ccccc1	?	10µM*!	26	.	?
COCCN1CCCC(CNCc2cn(C)nc2-c2ccc(Oc3ccccc3)cc2)C1 (stereo not drawn)	.	14µM*	?	.	-12%
O=S(=O)(/N=C(/c1ccccc1)N1CCOCC1)c1ccc(F)cc1	-11%	12%	16	-5%	-9%
O=C(NCCO)c1ccc(-c2ccc3nncn3c2)cc1	-1%	.	-27	2%	-3%
CC(=O)N1c2ccc(S(=O)(=O)NCCC(=O)NCCc3ccc(C)cc3)cc2CC1C (stereo not drawn)	-11%[7.34 µM]	?	0	i[7.34 µM]	-28%
c1ccc2c(N3CCCCC3)ncnc2c1	.	?	-91*	.	-3%
CC1=C(C(=O)Nc2cccnc2)C(c2ccc(Cl)cc2)n2nc(SCc3ccccc3)nc2N1 (stereo not drawn)	1%	.	4	-5%	-11%
CCCCC(=O)NC(c1ccccc1Cl)c1ccc2cccnc2c1O (stereo not drawn)	.	2.2µM*	-96*	.	-7%
CC(=O)C1=CCC(c2cccc(Cl)c2)N(S(=O)(=O)c2ccc(C)cc2)C1 (stereo not drawn)	-11%	.	-31	30%	-36%

Screening results: PubChem, National Center for Advancing Translational Sciences (NCATS)
